We go through seven molecules from PubChem BioAssay (Tox21).

Experiment [1] in a line: Nuclear factor erythroid 2-related factor 2/antioxidant responsive element (Nrf2/ARE) small molecule agonists: qHTS cell viability counter screen in human keratinocytes (AID 1919968; active = well fitted curve in the direction sought with a large enough effect in the repeat runs; an effect the other way counts as inactive or inconclusive; also: nearly all actives have a fitted effect of over 55% in size; also: potency is read from the fitted curve at half-maximal effect). In a few lines: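 Parallel cytotoxicity read: KeratinoSens HaCaT cells, compound treatment 23 h, viability by CellTiter-Fluor fluorescence 1 h post-reagent.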
A general note: In qHTS, concentration-response curves come from the screen itself.

A short description of experiment [2]: Nuclear factor erythroid 2-related factor 2/antioxidant responsive element (Nrf2/ARE) small molecule agonists: luciferase reporter gene qHTS assay in human keratinocytes (AID 1919969). Also: nearly all actives have a fitted effect of over 35% in size.
The target of experiment [3] is Gonadotropin-releasing hormone receptor (Homo sapiens) (UniProt P30968). As to the kind of experiment: Human gonadotropin-releasing hormone receptor (GnRHR) small molecule agonists, calcium flux assay in GnRHR-HEK293 cells (AID 1920063). Also: nearly all actives have a fitted effect of over 35% in size. An outline of the steps:
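Calcium flux, agonist mode, human GnRHR stably integrated in HEK293; dye 1 h at 37 C before compound; Ex/Em=480/540 kinetic read, 3 min; 15 concentrations, triplicate.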

The target of experiment [4] is KiSS-1 receptor (Homo sapiens) (UniProt Q969F8). As to the kind of experiment: Human kisspeptin (KISS1R) small molecule agonists, calcium flux assay in KISS1R-HEK293 cells (AID 1920064; active = well fitted curve in the direction sought with a large enough effect in the repeat runs; an effect the other way counts as inactive or inconclusive). In a few lines: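 Triplicate 15-concentration series were applied to dye-loaded human KISS1R HEK293 cells, and agonist-evoked calcium fluorescence was captured for 3 min.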
Chain of KiSS-1 receptor (Homo sapiens) (Q969F8 whole entry, looked up): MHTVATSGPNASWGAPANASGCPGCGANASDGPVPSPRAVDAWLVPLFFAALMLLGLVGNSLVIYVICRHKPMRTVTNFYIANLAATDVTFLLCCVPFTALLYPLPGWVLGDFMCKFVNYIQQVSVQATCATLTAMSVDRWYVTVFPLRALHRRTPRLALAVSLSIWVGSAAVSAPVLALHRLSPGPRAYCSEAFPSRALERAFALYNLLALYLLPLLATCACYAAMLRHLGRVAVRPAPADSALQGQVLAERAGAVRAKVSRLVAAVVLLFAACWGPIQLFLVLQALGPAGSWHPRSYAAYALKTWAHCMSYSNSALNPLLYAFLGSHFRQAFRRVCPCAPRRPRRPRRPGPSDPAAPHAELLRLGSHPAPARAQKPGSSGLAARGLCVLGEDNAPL
Experiment [5] can be described thus: G protein-coupled receptor (GPCR) small molecule agonists, calcium flux assay: HEK293 wild type cell line counter screen (AID 1920065). In a few lines: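 Non-specific calcium responders were flagged by adding DMSO-dissolved compounds to dye-loaded cells and reading 480/540 nm fluorescence each second for 3 min; ATP served as positive control.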
Experiment [6] is described as follows: p53 small molecule agonists, cell-based qHTS assay with human liver microsomes (AID 1963577).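 Also: p53 response element beta-lactamase reporter cells with liver microsomes plus NADPH.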 An outline of the steps:
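Reporter activation was measured by LiveBLAzer fluorescence intensity in p53RE-bla cells, which had been exposed to compounds for 16 h at 37 C alongside 0.5 mg/mL human liver microsomes and 0.5 mg/mL NADPH (final concentrations).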

Experiment [7] is described as follows: p53 small molecule agonists, cell-based qHTS assay with human liver microsomes: qHTS cell viability counter screen (AID 1963579). Also: nearly all actives have a fitted effect of over 45% in size. In a few lines:
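HLM-supplemented (0.5 mg/mL final) and NADPH-supplemented (0.5 mg/mL final) p53RE-bla cultures, 4,000 cells per well, were dosed with compounds in DMSO for 16 h at 37 C; luminescent ATP detection (CellTiter-Glo, 30 min, room temperature) quantified surviving cells.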

Experiment [8] can be described thus: p53 small molecule agonists, cell-based qHTS assay with rat liver microsomes: qHTS cell viability counter screen (AID 1963580). Also: nearly all actives have a fitted effect of over 45% in size. An outline of the steps:
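After the beta-lactamase ratio was read, CellTiter-Glo was added to the same wells and luminescence measured at 30 min; cells had been treated 16 h at 37 C with compounds, rat liver microsomes and NADPH (0.5 mg/mL final each).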

Experiment [9] in a line: p53 small molecule agonists, cell-based qHTS assay: qHTS cell viability counter screen (AID 1963581). Also: nearly all actives have a fitted effect of over 45% in size. In a few lines:
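Multiplexed with the reporter read, a CellTiter-Glo step (30 min, room temperature) gauges ATP-based viability of HCT-116 p53RE-bla cells after 16 h compound incubation at 37 C.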

The nature of experiment [10]: p53 small molecule agonists, cell-based qHTS assay (AID 1963582; active = well fitted activation curve with a large enough effect in the signal ratio in the repeat runs, not every such curve was filed as active; the % refers to the signal ratio). An outline of the steps:
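Beta-lactamase reporter cells (p53RE-bla) treated with compounds for 16 h at 37 C; FRET substrate, 2 h, room temperature; fluorescence intensity.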

Experiment [11] addresses 5-hydroxytryptamine receptor 2A (Homo sapiens) (UniProt P28223). Put plainly: 5-hydroxytryptamine receptor 2A (HTR2A) small molecule agonists, cell-based qHTS assay (AID 1963587). Also: nearly all actives have a fitted effect of over 30% in size. Also: potency is read from the fitted curve at half-maximal effect. An outline of the steps:
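CHO cells stably expressing human HTR2A, plated 18 h, loaded with calcium dye 1 h at 37 C. Agonist mode: compounds added and intracellular calcium fluorescence recorded kinetically for 2 min at 1 sec intervals.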

Experiment [12] addresses Muscarinic acetylcholine receptor M1 (Homo sapiens) (UniProt P11229). Put plainly: Cholinergic receptor muscarinic 1 (CHRM1) small molecule antagonists, cell-based qHTS assay (AID 1963588). Also: nearly all actives have a fitted effect of over 40% in size. In a few lines: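 Compounds were tested at 15 concentrations in three independent runs. Dye-loaded CHRM1-CHO cells were exposed 5 min at room temperature before stimulation by acetylcholine added at 50nM. Intracellular calcium was read kinetically on FDSS for 3 min.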

Experiment [13] shares this target. Put plainly: Cholinergic receptor muscarinic 1 (CHRM1) small molecule agonists, cell-based qHTS assay (AID 1963589). Also: nearly all actives have a fitted effect of over 35% in size. An outline of the steps: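 qHTS, 15-point titration, 3 independent runs: compounds pin-transferred onto dye-loaded CHRM1-CHO cells (human M1), calcium fluorescence followed every second to detect agonism.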
A short description of experiment [14]: cAMP Responsive Elements (CRE) small molecule agonists, cell-based qHTS assay (AID 1963590). An outline of the steps:
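Quantitative HTS for CRE agonists: HEK 293T CRE-bla cells, overnight plating, 3 h compound incubation at 37 C/5% CO2, then 2 h room-temperature LiveBLAzer B/G FRET substrate loading.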

Experiment [15] in a line: cAMP Responsive Elements (CRE) small molecule antagonists, cell-based qHTS assay (AID 1963591; active = well fitted inhibition curve with a large enough effect in the signal ratio in the repeat runs, not every such curve was filed as active; the % refers to the signal ratio). An outline of the steps: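 Fluorescence intensity from cleaved LiveBLAzer B/G substrate (2 h, room temperature) quantified CRE-bla activity in HEK 293T cells exposed 3 h to compound with 0.25 uM final NKH477.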
Experiment [16] concerns the target Beta-2 adrenergic receptor (Homo sapiens) (UniProt P07550). Put plainly: Adrenergic beta2 receptor (ADRB2) small molecule antagonists, cell-based qHTS assay (AID 1963592). Also: nearly all actives have a fitted effect of over 50% in size. Also: potency is read from the fitted curve at half-maximal effect. As to activity change, negative = inhibition: series mostly up to about 92 µM. An outline of the steps: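 Assay format: CHO-ADRB2 cells, 18-20hr seeding at 37C/5% CO2, then compound plus 1nM isoproterenol agonist mix for 0.5hr RT. Homogeneous time-resolved fluorescence cAMP detection after 1hr, expressed as 665/615 nm ratio.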

The target of experiment [17] is D(2) dopamine receptor (Homo sapiens) (UniProt P14416). Put plainly: Dopamine D2 receptor (DRD2) small molecule agonists, cell-based qHTS assay (AID 1963594). Also: nearly all actives have a fitted effect of over 35% in size. An outline of the steps: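 HEK293 cells stably expressing human DRD2, pre-treated with PDE inhibitor Ro20-1724 (0.1 mM final) and compound 10 min at room temperature, then stimulated with NKH477 (200nM […]) for 30 min. cAMP read by HTRF (665/620 nm).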
Chain of D(2) dopamine receptor (Homo sapiens) (P14416 whole entry, looked up): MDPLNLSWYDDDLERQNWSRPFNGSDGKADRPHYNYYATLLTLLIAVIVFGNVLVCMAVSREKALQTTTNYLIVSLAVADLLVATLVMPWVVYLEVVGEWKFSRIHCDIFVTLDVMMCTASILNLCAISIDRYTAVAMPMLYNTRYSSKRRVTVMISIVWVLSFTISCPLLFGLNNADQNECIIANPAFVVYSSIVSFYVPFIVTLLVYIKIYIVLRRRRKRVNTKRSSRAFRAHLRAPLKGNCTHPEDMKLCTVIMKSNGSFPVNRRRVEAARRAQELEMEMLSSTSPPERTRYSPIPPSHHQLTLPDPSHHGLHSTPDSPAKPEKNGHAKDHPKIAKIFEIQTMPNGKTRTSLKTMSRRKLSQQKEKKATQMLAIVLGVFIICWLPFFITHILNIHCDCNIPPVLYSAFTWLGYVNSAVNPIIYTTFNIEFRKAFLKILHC

Experiment [18] shares this target. As to the kind of experiment: Dopamine D2 receptor (DRD2) small molecule antagonists, cell-based qHTS assay (AID 1963595; active = well fitted inhibition curve with a large enough effect in the signal ratio in the repeat runs, with a control signal flat; the % refers to the signal ratio; also: potency is read from the fitted curve at half-maximal effect). In a few lines:
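Cells were plated and grown for 24 h at 37 °C. Ro20-1724 (0.1 mM final) went in first, then compound for 10 min. NKH477 (200 nM) with quinpirole (12 nM) followed for 30 min at RT, then HTRF detection reagents for 1 h.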

For experiment [19], the target named is 5-hydroxytryptamine receptor 2A (Homo sapiens) (UniProt P28223). As to the kind of experiment: 5-hydroxytryptamine receptor 2A (HTR2A) small molecule antagonists, cell-based qHTS assay (AID 1963586). Also: nearly all actives have a fitted effect of over 45% in size. Also: potency is read from the fitted curve at half-maximal effect. In a few lines:
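CHO cells stably expressing human HTR2A were plated for 18 h at 37 C, then loaded with calcium dye for 1 h. Compounds were preincubated 5 min at room temperature before DOI (4 nM solution) was added. Kinetic fluorescence was read for 3 min.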

Each structure is given as a SMILES string. Unmarked numbers belong to inactive results. Records with an inconclusive call do not appear. Calls of active or inactive are those of the source. Unless noted, calls follow the shape of the full dose curve.
% is scaled to controls: 0 for no effect and ±100 for the full control effect.

Chain of Gonadotropin-releasing hormone receptor (Homo sapiens) (P30968 whole entry, looked up): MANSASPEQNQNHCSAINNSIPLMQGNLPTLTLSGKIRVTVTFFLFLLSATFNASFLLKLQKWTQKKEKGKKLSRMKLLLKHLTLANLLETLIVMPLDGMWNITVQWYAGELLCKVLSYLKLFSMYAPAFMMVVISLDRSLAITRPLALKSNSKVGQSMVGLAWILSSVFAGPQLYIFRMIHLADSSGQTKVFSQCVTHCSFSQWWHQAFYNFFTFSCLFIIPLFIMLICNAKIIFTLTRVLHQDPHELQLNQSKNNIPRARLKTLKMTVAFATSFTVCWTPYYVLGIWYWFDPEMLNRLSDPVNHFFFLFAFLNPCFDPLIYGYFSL
Chain of 5-hydroxytryptamine receptor 2A (Homo sapiens) (P28223 whole entry, looked up): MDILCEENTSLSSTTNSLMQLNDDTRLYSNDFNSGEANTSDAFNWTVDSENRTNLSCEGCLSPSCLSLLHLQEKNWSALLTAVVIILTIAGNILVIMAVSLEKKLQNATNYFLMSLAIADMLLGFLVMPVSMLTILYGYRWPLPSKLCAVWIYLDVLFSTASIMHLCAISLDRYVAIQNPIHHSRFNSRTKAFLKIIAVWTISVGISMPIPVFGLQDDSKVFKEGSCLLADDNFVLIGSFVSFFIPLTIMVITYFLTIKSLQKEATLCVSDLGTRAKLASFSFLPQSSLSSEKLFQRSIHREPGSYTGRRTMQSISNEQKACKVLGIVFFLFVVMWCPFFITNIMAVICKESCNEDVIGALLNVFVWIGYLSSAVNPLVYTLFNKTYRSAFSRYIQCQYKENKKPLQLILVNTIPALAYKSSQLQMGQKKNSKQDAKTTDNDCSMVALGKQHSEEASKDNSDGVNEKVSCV
Chain of Muscarinic acetylcholine receptor M1 (Homo sapiens) (P11229 whole entry, looked up): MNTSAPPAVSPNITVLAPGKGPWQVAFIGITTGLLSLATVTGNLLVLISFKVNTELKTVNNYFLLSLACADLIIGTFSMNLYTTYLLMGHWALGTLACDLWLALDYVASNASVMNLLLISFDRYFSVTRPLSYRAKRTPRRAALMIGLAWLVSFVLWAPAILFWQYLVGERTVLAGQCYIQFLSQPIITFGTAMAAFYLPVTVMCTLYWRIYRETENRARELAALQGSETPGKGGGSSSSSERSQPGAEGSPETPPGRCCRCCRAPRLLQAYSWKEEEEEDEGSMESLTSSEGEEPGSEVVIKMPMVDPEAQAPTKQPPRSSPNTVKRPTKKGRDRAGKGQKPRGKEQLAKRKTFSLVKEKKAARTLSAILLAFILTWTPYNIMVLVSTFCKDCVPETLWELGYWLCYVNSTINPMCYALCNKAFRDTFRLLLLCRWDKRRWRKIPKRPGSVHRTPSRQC
Chain of Beta-2 adrenergic receptor (Homo sapiens) (P07550 whole entry, looked up): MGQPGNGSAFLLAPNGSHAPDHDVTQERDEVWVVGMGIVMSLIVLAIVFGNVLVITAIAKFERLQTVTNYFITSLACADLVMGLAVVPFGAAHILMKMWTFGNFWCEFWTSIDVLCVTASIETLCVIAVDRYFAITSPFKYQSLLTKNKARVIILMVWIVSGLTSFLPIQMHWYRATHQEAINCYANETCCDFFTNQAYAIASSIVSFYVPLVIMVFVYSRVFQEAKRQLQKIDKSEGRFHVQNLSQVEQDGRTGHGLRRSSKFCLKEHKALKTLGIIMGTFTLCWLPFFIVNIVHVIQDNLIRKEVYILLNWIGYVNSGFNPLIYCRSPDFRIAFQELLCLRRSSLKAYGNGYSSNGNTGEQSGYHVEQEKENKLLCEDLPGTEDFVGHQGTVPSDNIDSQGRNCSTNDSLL

In the case of `Cc1ccc(=O)n(-c2ccccc2)c1`, the Potency entry in [1], in experiment [2], in experiment [3], in [6], in [7] and in [8] was “inactive” in each case. Also, the Potency entry in [9], in [10], in [11], in experiment [12], in experiment [13] and in [14] was “inactive” in each case. Also, the Potency entry in experiment [15], in experiment [16], in experiment [17] and in experiment [18] was “inactive” each time. The outcome in [4] and in experiment [5] was inactive.
For the molecule `Nc1c2c(nc3c1CCC3)CCCC2`, the Potency result in experiment [1], in experiment [2], in experiment [3], in [6], in experiment [7] and in experiment [8] was “inactive” in each case. Besides, the Potency entry in experiment [9], in experiment [10], in experiment [11], in experiment [12], in experiment [13] and in experiment [14] was “inactive” throughout. Besides, the Potency entry in experiment [15], in experiment [16], in experiment [17] and in experiment [18] was “inactive” in each case. Moreover, the outcome in [4] and in experiment [5] was inactive.
Take `O=C1c2ccccc2C(=O)c2cc(Cl)ccc21`: the results for the activity change, negative = cytotoxicity in [1], in experiment [7] and in experiment [8] were -4.18% [at 8.39 µM], 3.98% [at 5.99 µM] and 0.229% [at 5.99 µM], respectively. For the same molecule, the activity, positive = activation in experiment [2] was 3.42% [at 8.39 µM]. The activity change in experiment [3] was -1.12% [at 5.22 µM, hits give high values]. Moreover, the activation was -0.408% [at 6.97 µM] in [4]; -1.07% [at 5.23 µM] in experiment [5]; -0.0412% [at 5.99 µM] in experiment [6]; -0.497% [at 5.99 µM] in [10]; -0.206% [at 6.97 µM] in experiment [13]; -1.41% [at 8.39 µM] in experiment [14]. The activation in [17] is 1.23% [at 8.39 µM]. In addition, the activity, negative = inhibition was 0.237% [at 5.62 µM] in experiment [19] and -8.9% [at 5.58 µM] in experiment [12]. For the same molecule, the activity change, negative = inhibition in experiment [15] was -1.91% [at 8.39 µM]; in [16], -7.09% [at 8.39 µM]; in experiment [18] it was -1.19% [at 8.38 µM].
For the molecule `CCCCOC(=O)CC`, the Potency entry in experiment [1], in experiment [2], in [3], in experiment [6], in experiment [7] and in experiment [8] was “inactive” each time. In addition, the Potency entry in experiment [9], in experiment [10], in experiment [11], in experiment [12], in experiment [13] and in experiment [14] was “inactive” throughout. For the same molecule, the Potency entry in experiment [15], in experiment [16], in experiment [17] and in experiment [18] was “inactive” each time. In addition, the result in experiment [4] and in experiment [5] was inactive.
For the molecule `COc1cc(N)c(Cl)cc1C(=O)NC1CCN(CCCOc2ccc(F)cc2)CC1OC` (stereo unspecified), the Potency entry in experiment [1], in experiment [2], in experiment [3], in [6], in experiment [7] and in experiment [8] was “inactive” throughout. Moreover, the Potency result in [9], in experiment [10], in experiment [15] and in experiment [17] was “inactive” in each case. The result in [4] and in [5] was inactive. For the same molecule, the values for the Potency in experiment [16] and in experiment [18] were 23.7 µM (active) and 11.9 µM (active), respectively.
As for `CCCCCCCCCCOCC(O)CN` (stereo unspecified), the results for the Potency in [1], in experiment [19] and in experiment [11] were 37.6 µM (active), 18.3 µM (active) and 9.52 µM (active), respectively. The Potency entry in experiment [2], in experiment [3], in experiment [6], in [7], in [8] and in [9] was “inactive” each time. Also, the Potency result in experiment [12], in [13] and in experiment [17] was “inactive” throughout. Also, the outcome in experiment [4] and in experiment [5] was inactive.
On to `O=C(O)CCCCCCC(=O)O`, for which the Potency result in experiment [1], in [2], in experiment [3], in [6], in [7] and in experiment [8] was “inactive” throughout. Besides, the Potency entry in [9], in experiment [19], in experiment [11], in experiment [12], in experiment [13] and in experiment [14] was “inactive” in each case. The Potency entry in experiment [16], in experiment [17] and in [18] was “inactive” throughout. For the same molecule, the outcome in experiment [4] and in [5] was inactive.
